# In PubChem BioAssay (Tox21):
# Several values for one entry are separate records, joined by “and”; a condition that tells them apart may be missing. Equal values may be shown once. Records with an inconclusive call do not appear. Entries that show only a call come without a potency. A structure can be active in one record and inactive in another. Activity calls are given as the source filed them. Unless noted, the call rests on the fitted dose curve; in most records, active means well fitted curve in the direction sought with a large enough effect in the repeat runs; inconclusive means weak or mixed curves; inactive means no such curve, though single readings can be large; an effect the other way counts as inactive or inconclusive.
# Assays:
# [1] = qHTS assay to identify small molecule antagonists of the glucocorticoid receptor (GR) signaling pathway - cell viability counter screen (AID 720693); further: nearly all actives have a fitted effect of over 55% in size
# [2] = qHTS assay for identifying genotoxic compounds that show differential cytotoxicity against isogenic chicken DT40 cell lines with known DNA damage response pathways - wild type cell line (AID 743012); further: nearly all actives have a fitted effect of over 60% in size; further: potency means the concentration at half of the fitted maximal effect
# Outline: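 First, wild type DT40 cells were plated at 300 per well and equilibrated about 0.5 h at 37 C/5% CO2. Next, compounds in DMSO were added and exposure lasted 40 h. Finally, CellTiter-Glo was added for 30 min at room temperature and luminescence recorded.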
# [3] = qHTS assay for identifying genotoxic compounds that show differential cytotoxicity against isogenic chicken DT40 cell lines with known DNA damage response pathways - Rev3 mutant cell line (AID 743014); further: nearly all actives have a fitted effect of over 55% in size; further: potency means the concentration at half of the fitted maximal effect
# [4] = qHTS assay for identifying genotoxic compounds that show differential cytotoxicity against isogenic chicken DT40 cell lines with known DNA damage response pathways - Rad54/Ku70 mutant cell line (AID 743015); further: nearly all actives have a fitted effect of over 60% in size; further: potency means the concentration at half of the fitted maximal effect
# [5] = qHTS assay to identify small molecule antagonists of the androgen receptor (AR) signaling pathway - cell viability counter screen (AID 743033; further: nearly all actives have a fitted effect of over 45% in size; further: potency means the concentration at half of the fitted maximal effect)
# [6] = qHTS assay to identify small molecule antagonists of the androgen receptor (AR) signaling pathway using the MDA cell line - cell viability counter screen (AID 743041; further: nearly all actives have a fitted effect of over 45% in size)
# Outline: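 R1881-driven MDA-kb2 AR-luc cells, 3,000/well, were dosed with library compounds for 16 h; cell health came from CellTiter-Fluor fluorescence in the reporter wells.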
# [7] = qHTS assay to identify small molecule antagonists of the thyroid receptor (TR) signaling pathway - cell viability counter screen (AID 743064); further: nearly all actives have a fitted effect of over 50% in size; further: potency means the concentration at half of the fitted maximal effect
# Outline: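 In-well cytotoxicity read by CellTiter-Fluor (30 min, 37 C) following 23.5 h exposure of GH3 cells bearing a TRE-luciferase sensor. Compounds were added alongside 1 nM (final) T3 to drive TR transactivation.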
# [8] = qHTS assay to identify small molecule antagonists of the thyroid receptor (TR) signaling pathway (AID 743065); further: nearly all actives have a fitted effect of over 55% in size; further: potency means the concentration at half of the fitted maximal effect
# Outline: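 Antagonism measured as loss of luciferase signal in GH3 cells stably carrying a TRE-luciferase reporter, co-treated with compound and T3 (1 nM final) for 23.5 h at 37 C. Viability was read in the same well by CellTiter-Fluor.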
# [9] = system: thyroid hormone receptor (rat, GH3 cells); assay: qHTS assay to identify small molecule agonists of the thyroid receptor (TR) signaling pathway (AID 743066; calls by dose curve)
# [10] = biological target: Estrogen receptor (Homo sapiens) (UniProt P03372); assay: qHTS assay to identify small molecule antagonists of the estrogen receptor alpha (ER-alpha) signaling pathway (AID 743069; active means well fitted curve in the direction sought with a large enough effect in the signal ratio in the repeat runs, not every such curve was filed as active; the % refers to the signal ratio)
# Outline: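 Compound effects are measured against 17beta-estradiol stimulation in HEK293 cells with a UAS-controlled beta-lactamase reporter for ER-alpha. Exposure lasts 18 hr at 37C; LiveBLAzer B/G FRET substrate follows for 2 hr at room temperature.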
# [11] = qHTS assay to identify small molecule antagonists of the estrogen receptor alpha (ER-alpha) signaling pathway - cell viability counter screen (AID 743074; calls by dose curve;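 further: HEK293 cells carrying ER-alpha-UAS-bla reporter stimulated with 17beta-estradiol; nearly all actives have a fitted effect of over 45% in size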; further: potency means the concentration at half of the fitted maximal effect)
# [12] = biological target: Estrogen receptor (Homo sapiens) (UniProt P03372); assay: qHTS assay to identify small molecule agonists of the estrogen receptor alpha (ER-alpha) signaling pathway (AID 743075; calls by dose curve)
# [13] = biological target: Estrogen receptor (Homo sapiens) (UniProt P03372); assay: qHTS assay to identify small molecule agonists of the estrogen receptor alpha (ER-alpha) signaling pathway using the BG1 cell line (AID 743079); further: nearly all actives have a fitted effect of over 20% in size; further: potency means the concentration at half of the fitted maximal effect
# [14] = qHTS assay to identify small molecule antagonists of the estrogen receptor alpha (ER-alpha) signaling pathway using the BG1 cell line (AID 743080; calls by dose curve;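 further: BG1 cells stimulated with 17beta-estradiol alongside compound; nearly all actives have a fitted effect of over 25% in size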; further: potency means the concentration at half of the fitted maximal effect)
# Outline: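 BG1Luc4E2, endogenous ER-alpha, 4xERE-luc; 5 d charcoal-stripped FBS, phenol red free; 24 h plating; cpd + 17beta-estradiol 21.5 h, 37 C/5% CO2; CellTiter-Fluor viability 30 min, then ONE-Glo luciferase 30 min RT.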
# [15] = qHTS assay to identify small molecule antagonists of the estrogen receptor alpha (ER-alpha) signaling pathway using the BG1 cell line - cell viability counter screen (AID 743081);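 further: compound given together with 17beta-estradiol as the ER stimulus; series mostly up to about 70 µM; nearly all actives have a fitted effect of over 45% in size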
# [16] = biological target: Aromatase (Homo sapiens) (UniProt P11511); assay: qHTS assay to identify aromatase inhibitors (AID 743083); further: nearly all actives have a fitted effect of over 55% in size; further: potency means the concentration at half of the fitted maximal effect
# [17] = biological target: Androgen receptor (Homo sapiens) (UniProt P10275); assay: qHTS assay to identify small molecule agonists of the androgen receptor (AR) signaling pathway using the MDA cell line (AID 743040; further: nearly all actives have a fitted effect of over 20% in size)
# Outline: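 After a 5 h incubation at 37C and 0% CO2, MDA-kb2 reporter cells were dosed with compounds in DMSO and kept 16 h under the same conditions. Luciferase activity was then read as luminescence with ONE-Glo.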
# [18] = biological target: Androgen receptor (Homo sapiens) (UniProt P10275); assay: qHTS assay to identify small molecule antagonists of the androgen receptor (AR) signaling pathway using the MDA cell line (AID 743042; further: nearly all actives have a fitted effect of over 55% in size; further: potency means the concentration at half of the fitted maximal effect)
# Outline: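 Antagonist mode: compounds plus R1881 agonist added to MDA-kb2 AR-luc cells, incubated 16 h at 37C. Luciferase reporter luminescence quantified, with multiplexed CellTiter-Fluor readout for cell viability.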
# [19] = biological target: Androgen receptor (Homo sapiens) (UniProt P10275); assay: qHTS assay to identify small molecule antagonists of the androgen receptor (AR) signaling pathway (AID 743035; active means well fitted inhibition curve with a large enough effect in the signal ratio in the repeat runs, not every such curve was filed as active; the % refers to the signal ratio; further: potency means the concentration at half of the fitted maximal effect)
# Outline: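 Beta-lactamase FRET read (2 h RT incubation with LiveBLAzer B/G) following 16 h of compound plus R1881 treatment of AR-UAS-bla HEK293 cells, which had been pre-incubated 4 h at 37C.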
# [20] = biological target: Androgen receptor (Homo sapiens) (UniProt P10275); assay: qHTS assay to identify small molecule agonists of the androgen receptor (AR) signaling pathway (AID 743036; active means well fitted activation curve with a large enough effect in the signal ratio in the repeat runs, with a control signal flat, not every such curve was filed as active; the % refers to the signal ratio)
# Outline: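 Activation was read as beta-lactamase FRET signal from LiveBLAzer B/G substrate, added for 2 h at room temperature. Before that, GeneBLAzer AR-UAS-bla GripTite (HEK293) cells had 16 h compound exposure at 37C.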
# Sequence of Aromatase (Homo sapiens) (P11511 whole entry, looked up): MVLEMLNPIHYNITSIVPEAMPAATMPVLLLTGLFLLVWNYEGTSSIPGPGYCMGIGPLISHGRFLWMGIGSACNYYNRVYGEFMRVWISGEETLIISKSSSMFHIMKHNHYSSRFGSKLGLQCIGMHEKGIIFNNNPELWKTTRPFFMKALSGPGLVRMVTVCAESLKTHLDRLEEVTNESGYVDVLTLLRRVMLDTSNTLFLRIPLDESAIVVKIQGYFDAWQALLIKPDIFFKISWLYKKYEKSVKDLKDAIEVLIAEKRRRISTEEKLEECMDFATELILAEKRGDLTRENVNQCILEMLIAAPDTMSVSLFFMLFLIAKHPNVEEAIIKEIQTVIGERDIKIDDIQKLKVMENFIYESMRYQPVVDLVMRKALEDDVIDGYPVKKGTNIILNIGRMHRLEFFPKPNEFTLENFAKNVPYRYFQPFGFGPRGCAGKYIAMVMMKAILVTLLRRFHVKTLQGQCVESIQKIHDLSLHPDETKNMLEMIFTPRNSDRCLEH
# Sequence of Androgen receptor (Homo sapiens) (P10275 whole entry, looked up): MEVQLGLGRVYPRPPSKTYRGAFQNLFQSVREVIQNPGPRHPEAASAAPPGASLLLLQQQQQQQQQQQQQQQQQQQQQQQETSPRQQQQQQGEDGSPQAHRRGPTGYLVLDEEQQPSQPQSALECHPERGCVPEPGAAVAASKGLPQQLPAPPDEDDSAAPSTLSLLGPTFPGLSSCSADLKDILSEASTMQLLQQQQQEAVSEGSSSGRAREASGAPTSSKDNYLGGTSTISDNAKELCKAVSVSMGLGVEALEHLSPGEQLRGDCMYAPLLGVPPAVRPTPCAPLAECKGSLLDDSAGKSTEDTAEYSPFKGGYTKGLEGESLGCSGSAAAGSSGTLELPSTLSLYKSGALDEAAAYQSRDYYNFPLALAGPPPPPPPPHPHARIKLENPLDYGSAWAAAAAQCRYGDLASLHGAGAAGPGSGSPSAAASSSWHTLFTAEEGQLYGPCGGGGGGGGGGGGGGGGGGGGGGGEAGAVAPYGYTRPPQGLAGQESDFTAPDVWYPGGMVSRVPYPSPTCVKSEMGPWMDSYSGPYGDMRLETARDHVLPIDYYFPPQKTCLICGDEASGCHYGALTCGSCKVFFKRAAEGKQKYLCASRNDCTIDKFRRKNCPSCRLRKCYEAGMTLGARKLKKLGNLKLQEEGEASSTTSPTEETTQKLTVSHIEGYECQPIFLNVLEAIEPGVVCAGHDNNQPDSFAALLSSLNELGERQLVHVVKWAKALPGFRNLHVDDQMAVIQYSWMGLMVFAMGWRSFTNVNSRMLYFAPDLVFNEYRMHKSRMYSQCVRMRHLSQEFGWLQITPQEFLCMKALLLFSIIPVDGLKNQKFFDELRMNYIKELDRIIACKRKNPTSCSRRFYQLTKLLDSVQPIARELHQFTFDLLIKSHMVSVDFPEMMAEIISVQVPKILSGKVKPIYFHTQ
# Sequence of Estrogen receptor (Homo sapiens) (P03372 whole entry, looked up): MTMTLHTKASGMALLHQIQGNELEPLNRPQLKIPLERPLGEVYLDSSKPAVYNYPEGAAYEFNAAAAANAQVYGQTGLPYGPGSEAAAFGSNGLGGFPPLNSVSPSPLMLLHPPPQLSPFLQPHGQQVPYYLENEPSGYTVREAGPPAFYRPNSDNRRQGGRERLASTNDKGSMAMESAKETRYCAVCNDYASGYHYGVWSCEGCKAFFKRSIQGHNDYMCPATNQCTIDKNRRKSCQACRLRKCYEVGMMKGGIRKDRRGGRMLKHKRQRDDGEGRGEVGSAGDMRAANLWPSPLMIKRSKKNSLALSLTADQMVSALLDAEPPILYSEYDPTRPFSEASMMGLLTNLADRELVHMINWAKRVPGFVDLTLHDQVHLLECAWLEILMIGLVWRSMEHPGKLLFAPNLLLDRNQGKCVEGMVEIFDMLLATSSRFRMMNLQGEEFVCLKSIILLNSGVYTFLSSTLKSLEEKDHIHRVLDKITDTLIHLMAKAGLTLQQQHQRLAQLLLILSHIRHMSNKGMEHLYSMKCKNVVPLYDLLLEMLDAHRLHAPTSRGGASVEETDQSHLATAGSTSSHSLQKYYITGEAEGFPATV
SMILES,Potency [1],Potency [2],Potency [3],Potency [4],Potency [5],Potency [6],Potency [7],Potency [8],Potency [9],Potency [10],Potency [11],Potency [12],Potency [13],Potency [14],Potency [15],Potency [16],Potency [17],Potency [18],Potency [19],outcome [20]
COC(=O)CCC(=O)OC,inactive,inactive,inactive,inactive,inactive,inactive,inactive,inactive,inactive,inactive,inactive,inactive,inactive,inactive,inactive,inactive,,,,
Cc1[nH]c(=O)c(C#N)cc1-c1ccncc1,inactive,inactive,inactive,inactive,inactive,inactive,inactive,inactive,inactive,inactive,inactive,inactive,inactive,inactive,inactive,inactive,,,,
C=CC(C)(CCC=C(C)C)OC(C)=O (centres undefined),inactive,inactive,inactive and 54.5 µM (active),inactive,inactive,inactive,inactive,inactive,inactive,inactive,inactive,inactive,inactive,inactive,inactive,inactive,,,,
c1ccc2c(c1)c1cccc3ccc4cccc2c4c31,inactive,inactive,inactive,inactive,inactive,inactive,inactive,inactive,inactive,inactive,3.07 µM (active) and inactive,inactive,inactive,inactive,inactive,inactive,inactive,inactive,,
C[C@]12CCC(=O)C=C1CC[C@@H]1[C@@H]2C(=O)C[C@@]2(C)[C@H]1CC[C@]2(O)C(=O)CO,inactive,inactive and 61.1 µM (active),inactive and 61.1 µM (active),inactive and 68.6 µM (active),inactive,inactive,inactive,inactive,inactive,inactive,inactive,inactive,inactive,inactive,inactive,inactive,,,,
CCCCNS(=O)(=O)c1ccccc1,inactive,inactive,inactive,inactive,inactive,inactive,inactive,inactive,inactive,inactive,inactive,inactive,inactive,inactive,inactive,inactive,,,,
CC(C)OC(=O)C(C)(C)Oc1ccc(C(=O)c2ccc(Cl)cc2)cc1,inactive,29.8 µM (active) and 12.2 µM (active),24.3 µM (active),15.4 µM (active),inactive and 43.6 µM (active),,,,,inactive,inactive,inactive,inactive,inactive and 61.1 µM (active),inactive,inactive and 68.6 µM (active),inactive,inactive and 48.6 µM (active),inactive,inactive
OC1CCCCCCCCCCC1,inactive,inactive,inactive,inactive,inactive,inactive,inactive,inactive,inactive,inactive,inactive,inactive,inactive,inactive,inactive,inactive,,,,
C=C(C)C(=O)OCCOC(=O)C(=C)C,inactive,inactive,inactive,inactive,inactive,inactive,inactive,inactive,inactive,inactive,inactive,inactive,inactive,inactive,inactive,inactive,inactive,inactive,inactive,inactive
c1ccc2c(c1)Oc1ccccc1S2,inactive,inactive,inactive,inactive,inactive,inactive,inactive,inactive,inactive,inactive,inactive,inactive,inactive and 61.1 µM (active),inactive,inactive,inactive,,,,
COc1cc([C@@H]2c3cc4c(cc3[C@H](O)[C@H]3COC(=O)[C@H]23)OCO4)cc(OC)c1OC,inactive,26.6 nM (active) and 24.3 nM (active),29.8 nM (active) and 19.3 nM (active),29.8 nM (active) and 21.7 nM (active),inactive,inactive,0.0432 µM (active),29.8 nM (active) and 24.3 nM (active),inactive,,,,,,inactive,inactive,inactive,inactive,0.0379 µM (active),
Cc1ccc2c(n1)Oc1ccc(C(C)C(=O)OCC(=O)N(C)C)cc1C2 (centres undefined),inactive,26.6 µM (active),inactive,inactive,inactive,inactive,inactive,inactive,inactive,inactive,inactive,inactive,inactive,,inactive,inactive,,inactive,inactive,inactive
C/C=C/C(=O)O,inactive,inactive,inactive,inactive,inactive,inactive,inactive,inactive,inactive,,inactive,,,,inactive,,,,,
CCCc1c(OCCCCc2nn[nH]n2)ccc(C(C)=O)c1O,inactive,29.8 µM (active),29.8 µM (active) and inactive,21.1 µM (active) and 54.5 µM (active),inactive,inactive,inactive,23.7 µM (active) and 61.1 µM (active),inactive,,inactive,inactive,inactive,inactive,inactive,inactive,,,,
